Cycloheximide cs = counter-screen hit for Shiga toxin inhibitors, cycloheximide; AID 2314; 12% of 300,000 active; cell reporter, cycloheximide protein synthesis inhibition counterscreen; max response, %; in the data active = max response mostly above about 13%, no sharp cut-off; inactive = mostly below about 14%; note: read at 38.3 µM for the half of the compounds with a filed dose; 0% is about no effect
Pf growth 48h = P. falciparum growth inhibition at 48 hours (one generation). 5.9% of 310,000 active. Potency, µM (series often up to 28.7 µM), without a hit: at the highest dose activity change, negative = inhibition, actives largely listed as inhibitors. P. falciparum luciferase growth in erythrocytes, 48 h; note: potency is the fitted concentration of half-maximal effect; % is set by controls: 0 for no effect and ±100 for the full control effect
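Luciferase-expressing P. falciparum in infected erythrocytes (2% hematocrit, 0.1% parasitemia final) in RPMI 1640/0.5% Albumax were exposed to compound for 48 hours at 37 C, 5% CO2; growth read as luminescence.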
Pf growth 96h = P. falciparum growth inhibition at 96 hours. P. falciparum luciferase reporter growth, 96 h. Potency, µM (titrated, usually from 28.7 µM), inactives show at the highest dose activity change, negative = inhibition, usual class: inhibitors. 6.9% of 320,000 active; note: potency is the fitted concentration of half-maximal effect; % is set by controls: 0 for no effect and ±100 for the full control effect
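Infected RBCs, 2% Hct / 0.05% parasitemia final; luciferase-reporter P. falciparum; cpd 96 h, 37 C, 5% CO2; luciferase detection reagent; luminescence.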
Shiga inhibitor = Shiga toxin inhibition; Vero cells, Shiga toxin protein synthesis inhibition reporter; inhibition, % at 38.7 µM; 9.2% of 290,000 active; AID 2315; in the data active = inhibition mostly above about 28%, no sharp cut-off; inactive = mostly below about 43%; note: 0% is about no effect
Numbers without * were called inactive; i = inactive; ? = inconclusive; · = no result given; [ ] = another dose, or the depositor's remark. The list is not random: actives were taken first. Their share in the collection is about 21%. Unless noted, calls come from the whole dose curve; as a rule, active = well fitted inhibition curve with a large enough effect; inconclusive = small, poorly fitted or top-dose-only effect, or another doubt; inactive = no such curve, though single readings can be large or run the other way.

SMILES | Cycloheximide cs | Pf growth 48h | Pf growth 96h | Shiga inhibitor
O=C1NC(c2ccc3c(c2)OCO3)Nc2ccccc21 (stereo not drawn) | -2 | 38% | ? | -12
COc1cccc(N=C(N)N)c1 | -5 | -54% | -4% | -6
O=C(CCCc1c[nH]c2ccccc12)N1CCOCC1 | 19* | 32% | -12% | 32
CCOc1ccccc1C(=O)Oc1cc(C)[nH]c(=O)c1[N+](=O)[O-] | 4 | -15% | 0% | -5
CC(C)(C#CC(O)(c1ccccc1)c1ccccc1)N1CCCC1 | 13 | -18% | 13% | 3
COc1ccc(NC(=O)CSc2nnc3ccc(-c4ccccn4)nn23)cc1OC | · | 19% | 46% | ·
COc1ccc(C(=O)N2CCc3cc(OC)c(OC)cc3C2c2cccc([N+](=O)[O-])c2)cc1OC (stereo not drawn) | 5 | 13µM* | ? | -2
Cc1ccc(NC(=O)C(C)N=C2NS(=O)(=O)c3ccccc32)cc1F (stereo not drawn) | 29* | -2% | 39% | 63*
CCC(=O)Nc1cccc(NC(=O)c2ccc(Br)cc2)c1 | 14* | 31% | 41% | 0
CC(C)C(NC(=O)CSCc1ccc([N+](=O)[O-])cc1)C(C)C | 1 | ? | 19% | -7
COc1ccc(NC(=O)Cn2c(=O)oc3ccccc32)cc1 | 2 | 0% | 0% | -2
CC(=O)c1c(C)[nH]c(C(=O)C(C)Sc2nnc(NC3CC3)s2)c1C (stereo not drawn) | · | 13µM* | 9.3µM* | ·
COc1ccc(S(=O)(=O)n2nc(C)cc2C)cc1OC | -2 | -4% | ? | 1
Cc1cc(C(=O)COc2ccccc2C(N)=O)c(C)n1CC1CCCO1 (stereo not drawn) | 26* | 76% | 10% | 48
CC(C)OP(=O)(OC(C)C)C(Nc1ccccc1)c1cccc2c1OCO2 (stereo not drawn) | 23* | ? | ? | 11
C=CCN1C(=O)c2ccc(C(=O)N(C)CC(=O)Nc3ccccc3C(F)(F)F)cc2C1=O | 12 | 13% | 48% | -28
N#Cc1ccc(CN2CCN(C(=O)CC(NC(=O)c3ccccc3)c3ccccc3)CC2)cc1 (stereo not drawn) | 3 | 0% | -16% | 3
Cc1ccc(CCC(=O)Nc2ccc([N+](=O)[O-])cc2)o1 | 2 | ? | 17% | 26
O=C(CCc1nnc(-c2ccc3c(c2)OCO3)o1)NC(c1ccccn1)C(F)(F)F (stereo not drawn) | 38* | 60% | 3% | 64*
O=C(NNc1c(Cl)cccc1Cl)c1cccs1 | 10 | ? | -20% | -9
CC(=O)C(N=Nc1ccccc1)(Sc1nnc(-c2ccccc2)n1-c1ccccc1)C(=O)Nc1ccccc1 (stereo not drawn) | 1 | 13µM* | 12µM* | -21
Cc1ccc(NC(=O)CSCC(=O)NNC(=O)c2nn(C)c(=O)c3ccccc23)cc1 | · | -10% | -18% | ·
CC[C@H](C)[C@H](NC(=O)[C@H](Cc1ccc(O)cc1)NC(=O)[C@@H](NC(=O)[C@H](CCCN=C(N)N)NC(=O)[C@@H](N)CC(=O)O)C(C)C)C(=O)N[C@@H](Cc1ccc(N)cc1)C(=O)N1CCC[C@H]1C(=O)N[C@@H](Cc1ccccc1)C(=O)O | 2 | · | · | 11
OC12C3C4CC5C6C4C1C6C(C53)N2CCc1cccc(F)c1 (stereo not drawn) | -7 | · | · | 13
CC(C)(C)NC(=O)COC(=O)/C=C/c1ccccc1[N+](=O)[O-] | 24* | · | 4% | 38*
SMILES | Cycloheximide cs | Pf growth 48h | Pf growth 96h | Shiga inhibitor
Cc1ccnc(N2CCCC(C(=O)Nc3ccc(C)c(C)c3)C2)n1 (stereo not drawn) | -5 | ? | 24% | 15
CC(C)(C)C(=O)N1CCN(c2ccc([N+](=O)[O-])c(NCc3cccnc3)c2)CC1 | -3 | ? | 15% | -8
COc1cccc(Cn2c(Oc3ccccc3)nc3c2c(=O)n(C)c(=O)n3C)c1 | -4 | 0.66µM* | ? | -7
Cc1noc(C)c1C(=O)N1CCC(C(=O)c2ccccc2)CC1 | -3 | 6% | 12% | -4
CCOC(=O)/C(C#N)=C\c1cc(OC)c(OC)cc1[N+](=O)[O-] | -4 | 0% | 21% | 46
O=C(c1cn(Cc2ccccc2)nc1-c1cccnc1)N1CCc2ccccc2C1 | · | ? | 13µM* | ·
Cc1ccc(C2=CC(c3cccs3)n3nnnc3N2)cc1 (stereo not drawn) | 47* | 62% | 23% | 81
COc1ccc(N2C(=O)c3ccccc3NC2c2cccnc2)cc1 (stereo not drawn) | 8 | 57% | 113% | 25
CC(=O)c1ccc(C)cc1OC(=O)c1cccc(F)c1 | -3 | 9% | -24% | 1
CCOC(=O)c1ccc(NC(=O)c2cccc(S(=O)(=O)N3c4ccccc4CC3C)c2)s1 (stereo not drawn) | -3 | 12µM* | ? | 12
CC1(C)CC(=O)c2cnc(NC(=O)c3ccco3)nc2C1 | 20 | -5% | 89% | 84*
Cc1ccc2c(c1)C1CN(C)CCC1N2C(=O)Nc1ccc(Cl)cc1 (stereo not drawn) | 10 | 10µM* | 10µM* | 53
CSC1=NSC2=NC(=O)/C(=C\c3ccc(OC(=O)c4ccco4)cc3)C(=N)N12 | 19* | 37% | -24% | 34*
CN(C)CCNC(=O)C(=O)c1c(-c2ccccc2)cc2ccccn12 | -1 | -3% | -4% | 16
COc1ccc(C)cc1NC(=O)CN1C(=O)COc2ccc(S(=O)(=O)N3CCCCC3)cc21 | 6 | -18% | -12% | 10
C=C(C)C1CC=C(C)/C(=N/NC(=S)Nc2ccccc2)C1 (stereo not drawn) | 21* | 10% | 54% | 27
Cc1ccc(NC(=O)Nc2nnc(-c3ccccc3F)s2)cc1 | 18 | 37% | 35% | 19
COc1ccc(NS(=O)(=O)c2c(C)cc(C)cc2C)cc1 | 4 | -18% | 4% | -7
COc1ccc(S(=O)(=O)Nc2cc3c4c(c2)C(C)C(=O)N4CCC3)cc1OC (stereo not drawn) | · | -8% | -16% | ·
CCCc1nc2c(=O)[nH]c3ccccc3c2o1 | 22 | ? | -6% | -10
C/C(=C\C(=O)c1ccc(C)cc1)Nc1cccc(O)c1 | 43* | 398% | 145% | 93*
CCOc1ccc(NC(=O)COc2ccc3c(c2)CCC3)cc1OC | · | -1% | 0% | ·
COc1cccc2c1O/C(=N\O)C(C(=O)Nc1cccc(Br)c1)C2 (stereo not drawn) | 33* | -21%[0.00184 µM] | 18% | 80*
CCCCCc1nc2c(=O)[nH]c3ccccc3c2o1 | 13 | ? | 5.2µM* | 12
O=C(Oc1ccc(-c2cn3c(n2)SCC3)cc1)c1ccccc1 | 12* | -16% | · | 11
SMILES | Cycloheximide cs | Pf growth 48h | Pf growth 96h | Shiga inhibitor
CC(=O)c1cnc2c(-c3ccccc3)cnn2c1C | 18* | 46% | 80% | 27
Cc1ccc(C(=O)c2c3ccc([N+](=O)[O-])cc3[n+]([O-])n2CCC(N)=O)cc1 | 3 | -21% | 0% | 16
CC(C)c1nc(N2CCN(C(=O)c3ccccc3)CC2)c(C#N)c2c1COC(C)(C)C2 | -4 | 10µM* | 231% | -7
COc1ccc(N(CC(=O)N2CCN(Cc3ccccc3)CC2)S(C)(=O)=O)cc1Cl | -3 | 8% | ? | -8
COc1cc2nc(/C=C/c3cc(OC)c(OC)c(OC)c3)sc2cc1SC | -4 | 2.6µM* | -102% | -6
CSc1cccc(NC(=O)COc2ccccc2C)c1 | 16* | 13% | 30% | 47*
CN(C)c1ccc(C=C(c2nnnn2-c2ccccc2)c2nnnn2-c2ccccc2)cc1 | -2 | 9.3µM* | i | -14

Screening data: PubChem BioAssay, National Center for Advancing Translational Sciences (NCATS)
